According to PubChem BioAssay (NCI):
About 83,000 compounds went through this panel and 20% of them were active in at least one assay; those are over-represented in the sample as a whole.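 In brief: 96-well plates, 48 h treatment, single concentration, percent growth endpoint.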 A number with no mark means an inactive call. Calls of active or inactive are those of the source. Rule for the calls: active = growth percent below 10; inactive = the rest.

Key:
Test in all cases: NCI-60 one-dose screen, 48 h (100 = growth as untreated, 0 = no growth, -100 = all killed)
Conditions in all cases: 10 µM unless noted
T-47D breast = test system: T-47D breast
BT-549 breast = test system: BT-549 breast
MDA-MB-435 melanoma = test system: MDA-MB-435 melanoma
SW-620 colon = test system: SW-620 colon
MCF7 breast = test system: MCF7 breast
HCT-116 colon = test system: HCT-116 colon
HCC-2998 colon = test system: HCC-2998 colon
KM12 colon = test system: KM12 colon

Row | Compound | growth (T-47D breast) | growth (BT-549 breast) | growth (MDA-MB-435 melanoma) | growth (SW-620 colon) | growth (MCF7 breast) | growth (HCT-116 colon) | growth (HCC-2998 colon) | growth (KM12 colon)
1 | Cc1nc(/N=C(\N)NC(=O)Nc2cccc(Cl)c2)sc1C | 73.5% | 71.7% | -13.5% (active) | 38.2% | 35.9% | 66.4% | 78.2% | 41.6%
2 | Oc1c(I)cc(I)cc1CNCCCN(Cc1ccccn1)Cc1ccccn1 | -57% (active) | -73.2% (active) | -90.7% (active) | -61.9% (active) | -56.3% (active) | -87% (active) | -82.5% (active) | -85.1% (active)
3 | CCS(=O)(=O)c1ncnc2nc[nH]c12 | 89.8% | 90.9% | 104% | 99.8% | 89.2% | 87.3% | 107% | 108%
4 | CCN1C(=O)N(CC)C2Nn3c(s/c(=C4\C(=O)Nc5ccccc54)c3=O)=NC21 (configuration not stated) | 45.8% | 65.3% | -51% (active) | 27.6% | 29.1% | 31.8% | 88% | 33%
5 | C[C@H]1[C@H]2[C@H]3CC[C@@H]4[C@@]5(C)CC[C@H](O)C(C)(C)[C@@H]5CC[C@@]4(C)[C@]3(C)CC[C@]23CO[C@]1(C)[C@@H](C(=O)/C=C\c1cccnc1)C3 | 30.2% | 57.2% | 34.5% | 32.3% | 23.7% | 14.4% | 69.9% | 54.4%
6 | COc1cc(C(=O)/C=C/c2sc(Cl)nc2Cl)cc(OC)c1OC | 28.2% | 86.2% | 98.5% | -61% (active) | -68.1% (active) | -54.3% (active) | -58.3% (active) | 28.4%
7 | O=C(Nc1ccc(F)cc1F)c1cc(F)ccc1O | 6.93% (active) | 8.69% (active) | 14.6% | 20.8% | 4.23% (active) | 12.8% | 27.9% | 8.7% (active)
8 | COc1ccc2sc3c(NCCCNCCO)nc4ccccc4c3c(=O)c2c1 | 86.5% | 81.7% | 10.6% | -83.2% (active) | 25.7% | -79.3% (active) | -84.3% (active) | -15.6% (active)
9 | Cc1nc2ccccc2c(/C=C/c2ccccc2)c1C(=O)/C=C/c1ccc(C(F)(F)F)cc1 | -14.6% (active) | -25.6% (active) | -82.6% (active) | -32.9% (active) | -9.44% (active) | -64.5% (active) | -70.5% (active) | -58.9% (active)
10 | CCCCn1c(=O)c(-c2cc(-c3ccc(Cl)cc3)nc(-c3ccc(Cl)cc3)c2)cc2ccc(Cl)cc21 | 99.6% | 105% | 103% | 100% | 93.1% | 105% | 103% | 99.3%
11 | COc1c(C2CC(=O)Nc3c2c(C)nn3-c2nc3ccccc3[nH]2)cc2c(c1OC)OCO2 (configuration not stated) | 43.8% | 47.8% | -32.7% (active) | 36.4% | 24.1% | 28.5% | 94.1% | 45.9%
12 | CN(C)CCCNc1nc2ccccc2c2c(=O)c3cc(F)ccc3sc12 | 43.1% | 100% | -79.7% (active) | -51.4% (active) | 18.5% | -47% (active) | -80.4% (active) | 3.81% (active)
13 | CN1CCN(c2ccc(-c3ccc4ncc(C#N)c(Nc5ccc(F)c(Cl)c5)c4c3)cc2)CC1 | 60.7% | 63.3% | 21.6% | 21.5% | 51.4% | 18.2% | 48.6% | 57.2%
14 | N#Cc1c(-c2ccc(Cl)cc2)nc2c(c(-c3ccccc3)nn2-c2ccccc2)c1-c1ccc(O)cc1 | 55.4% | 62.3% | 49% | 54.4% | 19.6% | 14.3% | 84.9% | 41%
